Results filed as inconclusive are left out. Where a call stands in place of a potency, no number is given. Calls of active or inactive are those of the source. Unless noted, calls come from the whole dose curve.
How the values were obtained:
[1] = qHTS assay to identify small molecule antagonists of the sonic hedgehog signaling (Shh) pathway (AID 1259369); note: nearly all actives have a fitted effect of over 45% in size
Summary of the method: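 Read-out is luminescence from a firefly luciferase gene controlled by the Gli1 response element, in 3T3Gli1-Luc cells pre-incubated 4hr then exposed to compounds and conditioned medium for 24hr.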

[2] = qHTS assay to identify small molecule agonists of the androgen receptor (AR) signaling pathway in the presence of an antagonist - cell viability counter screen (AID 1259379; active = well fitted curve in the direction sought with a large enough effect in the repeat runs; an effect the other way counts as inactive or inconclusive;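 note: MDA-kb2 human breast cancer cells carrying an MMTV luciferase reporter; series mostly up to about 92 µM; nearly all actives have a fitted effect of over 25% in size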)
Summary of the method: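 Each compound was tested at 15 concentrations on MDA-kb2 cells in the presence of 3.0uM nilutamide. Viability was measured by CellTiter-Fluor fluorescence after a 16 hr incubation at 37C in a CO2-free atmosphere.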

[3] = qHTS assay to identify small molecule agonists of the estrogen receptor beta (ER-beta) signaling pathway - cell viability counter screen (AID 1259380; active = well fitted curve in the direction sought with a large enough effect in the repeat runs; an effect the other way counts as inactive or inconclusive; note: nearly all actives have a fitted effect of over 30% in size)
Summary of the method: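 Compounds dissolved in DMSO were pin-transferred onto ER-beta-UAS-bla HEK293T cells that had settled 6 hr, and exposure ran 16 hr at 37C. Following the reporter read, CellTiter-Glo luminescence after 30 min at room temperature indicated cytotoxicity.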

[4] = qHTS assay to identify small molecule antagonists of the estrogen receptor beta (ER-beta) signaling pathway - cell viability counter screen (AID 1259382; active = well fitted curve in the direction sought with a large enough effect in the repeat runs; an effect the other way counts as inactive or inconclusive; note: series mostly up to about 92 µM; nearly all actives have a fitted effect of over 55% in size)
Summary of the method: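 CellTiter-Glo ATP luminescence measured after the LiveBLAzer read in the same wells; ER-beta-UAS-bla HEK293T cells, 16 hr compound treatment with 1nM 17-beta-estradiol agonist at 37C, 5% CO2.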

[5] = target: Estrogen receptor (Homo sapiens) (UniProt P03372); assay: qHTS assay to identify small molecule agonists of the estrogen receptor alpha (ER-alpha) signaling pathway in the presence of an antagonist (AID 1259383); note: top concentration of the series differs between compounds; nearly all actives have a fitted effect of over 15% in size
Chain of Estrogen receptor (Homo sapiens) (P03372 whole entry, looked up): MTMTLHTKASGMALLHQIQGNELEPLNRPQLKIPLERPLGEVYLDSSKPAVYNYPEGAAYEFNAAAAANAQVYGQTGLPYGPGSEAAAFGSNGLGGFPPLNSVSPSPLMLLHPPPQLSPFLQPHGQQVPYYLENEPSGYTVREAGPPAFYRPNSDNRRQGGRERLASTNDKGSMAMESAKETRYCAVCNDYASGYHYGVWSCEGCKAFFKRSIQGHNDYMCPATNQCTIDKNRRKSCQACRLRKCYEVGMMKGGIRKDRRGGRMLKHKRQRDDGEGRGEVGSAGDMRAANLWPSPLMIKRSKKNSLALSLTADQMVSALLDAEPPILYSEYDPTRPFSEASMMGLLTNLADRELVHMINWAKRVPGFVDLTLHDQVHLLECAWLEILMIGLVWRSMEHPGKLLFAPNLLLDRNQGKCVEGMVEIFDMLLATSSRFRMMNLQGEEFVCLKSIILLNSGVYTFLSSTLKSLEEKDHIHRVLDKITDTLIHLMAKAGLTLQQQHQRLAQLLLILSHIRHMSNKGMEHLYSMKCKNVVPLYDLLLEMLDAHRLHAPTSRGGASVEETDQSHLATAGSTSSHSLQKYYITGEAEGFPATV
Summary of the method: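 Luminescent ERE-luciferase reporter, VM7Luc4E2 cells (endogenous ER-alpha); 10.0nM ICI-182,780 final; 15-point compound titration; 22hr at 37C; ONE-Glo, 30min RT.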

[6] = qHTS assay to identify small molecule agonists or antagonists of the thyroid stimulating hormone receptor (TSHR) signaling pathway - wild type cell line counter screen (AID 1259384)
Summary of the method: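 Wild-type Hek293 cells, 800/well, 18 h at 37C, then compound with Ro20-1724 for 30 min RT. cAMP by HTRF (cAMP-d2/anti-cAMP cryptate), 1 h RT, fluorescence read. 15 concentrations, triplicates.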

[7] = target: Thyrotropin receptor (Homo sapiens) (UniProt P16473); assay: qHTS assay to identify small molecule antagonists of the thyroid stimulating hormone receptor (TSHR) signaling pathway (AID 1259385); note: nearly all actives have a fitted effect of over 20% in size
Chain of Thyrotropin receptor (Homo sapiens) (P16473 whole entry, looked up): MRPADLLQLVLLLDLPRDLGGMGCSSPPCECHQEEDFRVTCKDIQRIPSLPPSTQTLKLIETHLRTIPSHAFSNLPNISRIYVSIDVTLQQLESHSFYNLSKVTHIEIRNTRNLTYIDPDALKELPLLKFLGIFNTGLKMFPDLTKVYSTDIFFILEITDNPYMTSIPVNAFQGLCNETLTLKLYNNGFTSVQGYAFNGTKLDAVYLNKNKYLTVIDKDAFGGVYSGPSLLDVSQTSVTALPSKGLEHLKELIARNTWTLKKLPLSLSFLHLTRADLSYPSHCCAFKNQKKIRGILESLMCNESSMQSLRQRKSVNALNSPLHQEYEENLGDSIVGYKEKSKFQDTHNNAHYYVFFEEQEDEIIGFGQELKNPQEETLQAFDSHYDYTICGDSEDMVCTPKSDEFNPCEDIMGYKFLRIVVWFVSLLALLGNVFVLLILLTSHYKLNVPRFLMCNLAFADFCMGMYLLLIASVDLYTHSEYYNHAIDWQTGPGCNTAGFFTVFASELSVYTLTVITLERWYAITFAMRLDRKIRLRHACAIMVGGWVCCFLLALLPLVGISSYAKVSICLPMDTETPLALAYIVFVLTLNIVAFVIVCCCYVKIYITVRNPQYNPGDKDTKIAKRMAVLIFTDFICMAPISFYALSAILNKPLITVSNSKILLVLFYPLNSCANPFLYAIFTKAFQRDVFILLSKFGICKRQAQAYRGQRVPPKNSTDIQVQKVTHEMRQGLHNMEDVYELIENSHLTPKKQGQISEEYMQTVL
Summary of the method: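 TSHR-HEK293 cells (800/well) plated 18 h, then compounds with Ro20-1724 and TSH at 1.5 ng/mL final, 30 min at room temperature. cAMP quantified by HTRF (cAMP-d2/anti-cAMP-cryptate, 1 h); 15 concentrations in triplicate.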

[8] = qHTS assay to identify small molecule agonists of the estrogen receptor alpha (ER-alpha) signaling pathway in the presence of an antagonist - cell viability counter screen (AID 1259386; active = well fitted curve in the direction sought with a large enough effect in the repeat runs; an effect the other way counts as inactive or inconclusive;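 note: cells exposed to compounds for 22 h at 37 °C before the viability read; nearly all actives have a fitted effect of over 30% in size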; note: potency is the fitted concentration of half-maximal effect)
Summary of the method: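 Using estrogen-depleted VM7Luc4E2 cells, the 15-concentration compound series was applied together with 10.0nM ICI-182,780 and incubated 22hr at 37C/5% CO2. Cell viability was then scored by CellTiter-Fluor.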

[9] = target: Progesterone receptor (Homo sapiens) (UniProt P06401); assay: qHTS assay to identify small molecule antagonists of the progesterone receptor (PR) signaling pathway (AID 1346795; active = well fitted inhibition curve with a large enough effect in the signal ratio in the repeat runs, not every such curve was filed as active; the % refers to the signal ratio)
Chain of Progesterone receptor (Homo sapiens) (P06401 whole entry, looked up): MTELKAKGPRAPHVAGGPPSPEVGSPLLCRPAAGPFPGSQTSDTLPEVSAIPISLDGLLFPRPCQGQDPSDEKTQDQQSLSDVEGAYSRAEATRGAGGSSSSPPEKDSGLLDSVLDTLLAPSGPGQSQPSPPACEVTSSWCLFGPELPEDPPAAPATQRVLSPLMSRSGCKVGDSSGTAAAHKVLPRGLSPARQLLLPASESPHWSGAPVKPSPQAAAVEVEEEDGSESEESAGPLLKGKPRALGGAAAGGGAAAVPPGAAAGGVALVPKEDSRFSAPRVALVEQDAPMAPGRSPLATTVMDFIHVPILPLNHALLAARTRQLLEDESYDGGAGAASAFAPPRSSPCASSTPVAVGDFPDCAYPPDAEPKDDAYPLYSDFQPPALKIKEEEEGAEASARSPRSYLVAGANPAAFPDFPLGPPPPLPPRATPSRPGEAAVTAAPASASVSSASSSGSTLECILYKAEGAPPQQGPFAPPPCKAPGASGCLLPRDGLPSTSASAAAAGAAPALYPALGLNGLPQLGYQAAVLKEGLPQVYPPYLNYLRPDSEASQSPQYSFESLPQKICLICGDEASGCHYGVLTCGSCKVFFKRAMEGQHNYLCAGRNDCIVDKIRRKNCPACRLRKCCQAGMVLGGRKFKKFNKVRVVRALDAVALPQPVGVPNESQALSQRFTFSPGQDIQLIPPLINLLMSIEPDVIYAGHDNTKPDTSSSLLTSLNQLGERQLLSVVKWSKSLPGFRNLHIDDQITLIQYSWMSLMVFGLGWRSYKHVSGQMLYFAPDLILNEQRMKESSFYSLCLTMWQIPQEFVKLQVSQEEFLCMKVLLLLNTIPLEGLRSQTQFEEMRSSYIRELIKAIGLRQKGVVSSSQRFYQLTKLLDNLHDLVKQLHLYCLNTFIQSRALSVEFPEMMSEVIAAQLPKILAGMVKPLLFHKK
Summary of the method: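 Inhibition of R5020-induced (1 nM final) beta-lactamase reporter signal in PR-UAS-bla HEK293T cells was scored by FRET fluorescence after overnight (16 hr) compound treatment.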

[10] = qHTS assay to identify small molecule antagonists of the TGF-beta/Smad signaling pathway - cell viability counter screen (AID 1346824; active = well fitted curve in the direction sought with a large enough effect in the repeat runs; an effect the other way counts as inactive or inconclusive; note: nearly all actives have a fitted effect of over 50% in size)
Summary of the method: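 SBE-bla HEK 293T cells, incubated overnight, then compound plus 0.25 ng/mL TGF-beta1 (stock added) for 5 hr at 37 C. Viability was read in the same wells by CellTiter-Glo luminescence after 30 min at room temperature.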

[11] = qHTS assay to identify small molecule agonists of the TGF-beta/Smad signaling pathway - cell viability counter screen (AID 1346829; active = well fitted curve in the direction sought with a large enough effect in the repeat runs; an effect the other way counts as inactive or inconclusive; note: top concentration of the series differs between compounds; nearly all actives have a fitted effect of over 45% in size)
Summary of the method: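 HEK 293T SBE-bla line, 5 hr compound exposure at 37 C, multiplexed CellTiter-Glo viability read by luminescence.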

[12] = target: Thyrotropin-releasing hormone receptor (Homo sapiens) (UniProt P34981); assay: qHTS assay to identify small molecule antagonists of the thyrotropin-releasing hormone receptor (TRHR) signaling pathway (AID 1346877; active = well fitted inhibition curve with a large enough effect in the repeat runs, not every such curve was filed as active; note: series mostly up to about 51 µM)
Chain of Thyrotropin-releasing hormone receptor (Homo sapiens) (P34981 whole entry, looked up): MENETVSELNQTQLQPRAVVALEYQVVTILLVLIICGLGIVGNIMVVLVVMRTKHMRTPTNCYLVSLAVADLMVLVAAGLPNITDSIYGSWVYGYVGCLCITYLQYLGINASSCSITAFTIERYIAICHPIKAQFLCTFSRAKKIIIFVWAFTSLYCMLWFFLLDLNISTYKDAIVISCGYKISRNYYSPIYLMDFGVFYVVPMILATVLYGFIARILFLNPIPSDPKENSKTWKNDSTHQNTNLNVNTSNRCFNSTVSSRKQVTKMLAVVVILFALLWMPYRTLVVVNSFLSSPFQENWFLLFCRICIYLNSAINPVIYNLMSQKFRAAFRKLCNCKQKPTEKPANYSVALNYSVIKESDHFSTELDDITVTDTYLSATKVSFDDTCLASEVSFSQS
Summary of the method: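 Calcium signal in dye-loaded TRHR/HEK293 cells; compounds added 5 min before TRH (1 nM final); fluorescence monitored 3 min at 1 s steps.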

[13] = target: Thyrotropin-releasing hormone receptor (Homo sapiens) (UniProt P34981); assay: qHTS assay to identify small molecule agonists of the thyrotropin-releasing hormone receptor (TRHR) signaling pathway (AID 1346891);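 note: HEK293 cells expressing TRHR with calcium dye readout; series mostly up to about 58 µM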
Summary of the method: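 In 1536-format, 1500 TRHR-Hek293 cells per well grew 18 h, took up calcium dye for 2 h at 37 °C, received compound, and were read kinetically; 15-point titrations, triplicates.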

[14] = target: Estrogen receptor beta (Homo sapiens) (UniProt Q92731); assay: qHTS assay to identify small molecule agonists of the estrogen receptor beta (ER-beta) signaling pathway (AID 1259377; active = well fitted activation curve with a large enough effect in the signal ratio in the repeat runs, not every such curve was filed as active; the % refers to the signal ratio; note: potency is the fitted concentration of half-maximal effect)
Chain of Estrogen receptor beta (Homo sapiens) (Q92731 whole entry, looked up): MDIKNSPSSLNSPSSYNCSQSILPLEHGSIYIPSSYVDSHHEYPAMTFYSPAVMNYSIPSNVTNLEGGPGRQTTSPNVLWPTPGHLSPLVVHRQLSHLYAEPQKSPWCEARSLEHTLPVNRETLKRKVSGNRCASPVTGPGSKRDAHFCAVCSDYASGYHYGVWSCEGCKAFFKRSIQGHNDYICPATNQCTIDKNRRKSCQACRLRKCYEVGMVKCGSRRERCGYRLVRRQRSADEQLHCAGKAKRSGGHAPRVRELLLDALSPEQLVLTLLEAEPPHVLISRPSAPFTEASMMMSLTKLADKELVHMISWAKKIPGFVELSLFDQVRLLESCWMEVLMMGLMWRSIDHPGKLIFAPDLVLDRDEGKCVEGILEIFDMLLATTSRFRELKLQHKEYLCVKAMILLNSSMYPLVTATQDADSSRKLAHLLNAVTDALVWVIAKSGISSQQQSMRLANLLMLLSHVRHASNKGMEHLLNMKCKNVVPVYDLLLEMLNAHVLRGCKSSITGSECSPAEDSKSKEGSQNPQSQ
Summary of the method: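 In HEK293T cells bearing a UAS-beta-lactamase reporter under ER-beta control, DMSO-delivered compounds were incubated for 16 hr at 37C. Activity was detected as fluorescence 2 hours after LiveBLAzer B/G FRET substrate addition.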

[15] = target: Progesterone receptor (Homo sapiens) (UniProt P06401); assay: qHTS assay to identify small molecule agonists of the progesterone receptor (PR) signaling pathway (AID 1346784); note: nearly all actives have a fitted effect of over 30% in size
Summary of the method: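 Using charcoal-stripped serum (2%) to limit endogenous steroids, PR-UAS-bla HEK 293T cells received compounds for 16 hr at 37C after 6 hr plating; beta-lactamase FRET fluorescence was recorded following 2 hr substrate loading at room temperature.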

[16] = qHTS assay to identify small molecule agonists of the progesterone receptor (PR) signaling pathway - cell viability counter screen (AID 1346799); note: nearly all actives have a fitted effect of over 45% in size; note: potency is the fitted concentration of half-maximal effect
Summary of the method: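 Cytotoxicity in PR-bla HEK293T cells: 16 h compound, 37C; CellTiter-Glo added post-FRET read; luminescence after 30 min RT.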

[17] = qHTS assay to identify small molecule agonists of the TGF-beta/Smad signaling pathway (AID 1346859; active = well fitted activation curve with a large enough effect in the signal ratio in the repeat runs, not every such curve was filed as active; the % refers to the signal ratio; note: series mostly up to about 77 µM)
Summary of the method: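 Stable Smad binding element-beta-lactamase HEK 293T cells; 5 hr compound exposure at 37 C under 5% CO2; 2 hr room-temperature substrate step; fluorescence excited at 405 nm, collected at 460 nm and 530 nm.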

[18] = target: Estrogen receptor beta (Homo sapiens) (UniProt Q92731); assay: qHTS assay to identify small molecule antagonists of the estrogen receptor beta (ER-beta) signaling pathway (AID 1259378; active = well fitted inhibition curve with a large enough effect in the signal ratio in the repeat runs, not every such curve was filed as active; the % refers to the signal ratio)
Summary of the method: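 ER-beta-UAS-bla HEK293T cells in 2% charcoal-stripped FBS medium treated with compound plus 1nM final 17-beta-estradiol for 16 hr at 37C. Beta-lactamase reporter read by FRET substrate fluorescence after 2 hours at room temperature.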

[19] = qHTS assay to identify small molecule antagonists of the progesterone receptor (PR) signaling pathway - cell viability counter screen (AID 1346798; active = well fitted curve in the direction sought with a large enough effect in the repeat runs; an effect the other way counts as inactive or inconclusive; note: series mostly up to about 92 µM; nearly all actives have a fitted effect of over 50% in size)
Summary of the method: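 ATP content as viability readout: CellTiter-Glo luminescence, 30 min room temperature, in PR-UAS-bla HEK293T cells after 16 hr compound/R5020 treatment at 37C and 5% CO2.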

[20] = target: Androgen receptor (Homo sapiens) (UniProt P10275); assay: qHTS assay to identify small molecule agonists of the androgen receptor (AR) signaling pathway in the presence of an antagonist (AID 1259381); note: nearly all actives have a fitted effect of over 15% in size
Chain of Androgen receptor (Homo sapiens) (P10275 whole entry, looked up): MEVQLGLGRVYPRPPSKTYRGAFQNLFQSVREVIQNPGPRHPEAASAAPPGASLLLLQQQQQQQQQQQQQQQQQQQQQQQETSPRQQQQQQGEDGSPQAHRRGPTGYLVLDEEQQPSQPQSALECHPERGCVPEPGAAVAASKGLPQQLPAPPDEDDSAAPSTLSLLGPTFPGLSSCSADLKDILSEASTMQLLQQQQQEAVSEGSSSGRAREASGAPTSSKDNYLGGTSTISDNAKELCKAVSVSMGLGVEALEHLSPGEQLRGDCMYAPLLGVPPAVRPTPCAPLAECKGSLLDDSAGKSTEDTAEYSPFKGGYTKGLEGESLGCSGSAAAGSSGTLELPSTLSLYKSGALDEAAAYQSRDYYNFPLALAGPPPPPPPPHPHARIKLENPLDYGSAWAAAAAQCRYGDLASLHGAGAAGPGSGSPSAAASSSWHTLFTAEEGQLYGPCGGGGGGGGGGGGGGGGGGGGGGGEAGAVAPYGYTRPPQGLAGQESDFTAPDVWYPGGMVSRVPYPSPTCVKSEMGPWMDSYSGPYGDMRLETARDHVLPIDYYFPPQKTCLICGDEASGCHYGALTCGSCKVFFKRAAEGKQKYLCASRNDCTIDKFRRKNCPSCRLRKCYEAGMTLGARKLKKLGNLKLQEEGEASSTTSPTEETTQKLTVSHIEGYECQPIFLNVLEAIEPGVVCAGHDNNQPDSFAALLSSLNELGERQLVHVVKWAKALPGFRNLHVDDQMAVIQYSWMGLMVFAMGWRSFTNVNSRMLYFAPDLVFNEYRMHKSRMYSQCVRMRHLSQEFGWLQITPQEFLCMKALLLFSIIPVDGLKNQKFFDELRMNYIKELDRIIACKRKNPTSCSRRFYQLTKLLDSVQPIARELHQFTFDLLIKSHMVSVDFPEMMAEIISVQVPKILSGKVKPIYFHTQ
Summary of the method: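 Plated MDA-kb2 cells (3,000/well) were pre-incubated 5hr, given nilutamide (3.0uM final) or buffer, then dosed with compounds in DMSO at 15 concentrations. Luciferase activity was quantified by luminescence after 16hr at 37C.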

Row | SMILES | Potency [1] | Potency [2] | Potency [3] | outcome [4] | outcome [5] | outcome [6] | outcome [7] | Potency [8] | Potency [9] | outcome [10] | outcome [11] | outcome [12] | Potency [13] | Potency [14] | Potency [15] | Potency [16] | outcome [17] | Potency [18] | Potency [19] | Potency [20]
1 | CC1=NN(c2cccc(S(=O)(=O)O)c2)C(=O)C1 | inactive | inactive | inactive | inactive | inactive | inactive | inactive | inactive | inactive | inactive | inactive | inactive | inactive |  |  |  |  |  |  | 
2 | O=C1c2ccccc2C(=O)c2cc(O)ccc21 | inactive |  | inactive | inactive |  | inactive |  | 27.3 µM (active) | inactive |  |  |  |  | 5.45 µM (active) |  |  |  |  |  | 
3 | CC(=O)Oc1cccc(C)c1 | inactive | inactive | inactive | inactive | inactive | inactive | inactive | inactive | inactive | inactive | inactive | inactive | inactive |  | inactive | inactive | inactive |  |  | 
4 | C=C(C)C(=O)OCC1CCCO1 (stereo not drawn) | inactive |  | inactive | inactive |  |  |  | inactive |  |  |  | inactive | inactive | inactive | inactive | inactive | inactive | inactive | inactive | 
5 | Cc1ccc(C(=O)c2ccccc2)cc1 | inactive |  |  | inactive | inactive | inactive | inactive | inactive | inactive | inactive | inactive | inactive | inactive | inactive | inactive | inactive | inactive | inactive | inactive | inactive
6 | C1CCC2(CCCCO2)OC1 | inactive | inactive |  | inactive | inactive | inactive |  | inactive | inactive | inactive | inactive | inactive | inactive | inactive | inactive | inactive | inactive |  |  | 
7 | CCN(C=O)CC | inactive |  |  | inactive |  | inactive | inactive | inactive |  | inactive | inactive | inactive | inactive | inactive |  | 49.8 µM (active) | inactive | inactive |  | 
8 | CC1CCC(CO)CC1 (stereo not drawn) | inactive |  |  | inactive | inactive | inactive |  | inactive |  |  | inactive | inactive |  | inactive | inactive | inactive | inactive | inactive |  | inactive
9 | CCCCCCCCCCCCCCCCCCO | inactive | inactive | inactive | inactive | inactive | inactive | inactive | inactive | inactive | inactive |  | inactive | inactive |  |  | inactive |  |  |  | 
10 | C[N+](C)(CCOc1ccccc1)Cc1cccs1 | inactive |  | inactive | inactive |  | inactive | inactive | inactive |  | inactive |  | inactive | inactive | inactive |  | inactive |  | inactive | inactive | 

Reference: PubChem BioAssay (Tox21)
